Data published in PubChem BioAssay (EPA / NIEHS).
Inconclusive results are not listed. Active and inactive are the calls of the source. The calls were made as follows: active = hit-call score of the fitted dose curve at least 0.9, where 1 is the maximum; inconclusive = response in the unintended direction; inactive = score below 0.9.

read-out: Cytochrome P450 2B6 (Homo sapiens) (UniProt P20813); assay: CLD_CYP2B6_6hr: CellzDirect (CLD) Gene Expression Assay for xenobiotic metabolism (CYP2B6) at 6 hours (AID 2283677);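 also: actives raise CYP2B6 transcript above DMSO baseline so AC50 marks an inducer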
Protocol: CLD_6hr is a cell-based, multiplexed-readout assay that uses hepatocyte, a human liver primary cell, with measurements taken at 6 hours after chemical dosing in a 96-well plate.CLD_CYP2B6_6hr is one of 16 assay component(s) measured or calculated from the CLD_6hr assay. It is designed to make measurements of mRNA induction, a form of inducible reporter, as detected with chemiluminescence signals by Quantitative Nuclease Protection Assay (qNPA) technology.Data from the assay component CLD_CYP2B6_6hr was analyzed at the endpoint, CLD_CYP2B6_6hr, in the positive analysis fitting direction relative to DMSO as the negative control and baseline of activity. Using a type of inducible reporter, gain-of-signal activity can be used to understand changes in the reporter gene as they relate to the gene CYP2B6. Furthermore, this assay endpoint can be referred to as a primary readout. To generalize the intended target to other relatable targets, this assay endpoint is annotated to the cyp intended target family, where subfamily is xenobiotic metabolism.
Human hepatocyte cultures were treated daily for two consecutive days with fresh dosing solutions containing appropriate concentrations of the 320 ToxCast chemicals (chemical identities were blinded to CellzDirect and other ToxCast collaborators), vehicle control (0.2% DMSO), and positive control inducers as summarized in Table 1. Due to the large number of treatment groups and chemicals examined, the ToxCast chemicals were divided into two groups (spanning two independent cultures of hepatocytes from separate donor preparations (Hu778: ToxCast plates 1 and 2; Hu776: ToxCast plates 3 and 4). Each preparation of human hepatocyte cultures was treated with respective vehicle control, medium only control, set of six positive controls/reference chemicals for the five hepatic receptor pathways, and a subset of eight of the ToxCast chemicals (indoxacarb, pyrithiobac-sodium, norflurazon, cyhalofop-butyl, methomyl, thiram, acetochlor, and propiconazole). These replicate data, coupled with internal replicates designed within the blinded ToxCast chemical library, provided additional data to evaluate interindividual differences between hepatocyte preparations and their potential impact on chemical profiles.Cell morphology and integrity were evaluated using phase-contrast microscopy as an indicator of hepatocyte cell health (Tyson & Green, 1987). Cultures for each treatment group (i.e., media, vehicle [0.2% DMSO], positive control inducers [multiple concentrations], and the ToxCast chemicals [multiple concentrations]) were observed and cell morphology was assessed relative to vehicle control cultures at each harvest time point (0, 6, 24, or 48 h). […] Images were evaluated at the conclusion of the study to assess changes in cell integrity and account for the effects of chemical exposure on uncharacteristic changes in concentration-dependent gene expression profiles. The results from these determinations of apparent cytotoxicity were annotated (yes/no) alongside the corresponding qNPA data for reference.At the conclusion of each treatment period, hepatocyte cultures (96-well) were washed with 1 volume of HBSS, lysed by addition of 25 ul ArrayPlate lysis buffer (HTG, Tucson, AZ), and 70 ul/well of Denaturation Oil, denatured by incubation at 95C for 10 min, and frozen at approximately -70C until analysis by nuclease protection assay (qNPA) (Roberts et al., 2007). For qNPA analysis, cell lysates were thawed at 50C for approximately 30 min, qNPA probes were added, and samples were incubated at 95C for 10 min to begin the detection process by denaturing the target RNA, dissociating the duplexes and secondary structure hybridization. At the conclusion of the hybridization period, S1 nuclease reagent was added to each sample to digest all nonprotected nucleotides at 50C for 60-90 min. […]

Q: For `C=CCOC(=O)C(C)(C)OC(=O)c1cc(-n2c(=O)cc(C(F)(F)F)n(C)c2=O)ccc1Cl`, which AC50 is on record?
A: Its AC50 is 320 nM (active).

Q: For `Nc1c(Cl)c(F)nc(OCC(=O)O)c1Cl`, which outcome is on record?
A: Its outcome is “inactive”.

Q: `Cc1ccc(N=CN(C)C=Nc2ccc(C)cc2C)c(C)c1` was tested. Which outcome did it give?
A: Its outcome is “inactive”.

Q: With `CS(=O)(=O)c1cc(C(F)(F)F)ccc1C(=O)c1cnoc1C1CC1` as the molecule, how does the outcome read?
A: Its outcome is “inactive”.

Q: Which AC50 does the source give for `CC(C)C1(C)N=C(c2ncccc2C(=O)O)NC1=O` (stereo not given) here?
A: The AC50 was 0.54 nM (active).

Q: `CC(C)Nc1nc(Cl)nc(NC(C)C)n1` was tested. Which AC50 did it give?
A: Its AC50 is 2470 nM (active).

Q: Which AC50 does the source give for `CSC(=O)c1c(C(F)F)nc(C(F)(F)F)c(C(=O)SC)c1CC(C)C` here?
A: The AC50 was 2110 nM (active).

Q: With `CC(C)N1C(=O)N(c2ccccc2)CSC1=NC(C)(C)C` as the molecule, how does the AC50 read?
A: The AC50 was 7110 nM (active).

Q: With `C=C(C)CN(CC)c1c([N+](=O)[O-])cc(C(F)(F)F)cc1[N+](=O)[O-]` as the molecule, how does the outcome read?
A: The outcome was “inactive”.

Q: How did the outcome turn out when `N#CN=C1SCCN1Cc1ccc(Cl)nc1` was run?
A: Its outcome is “inactive”.

Q: Which AC50 does the source give for `Cc1cc(C)nc(Nc2ccccc2)n1` here?
A: The AC50 was 994 nM (active).

Q: With `COc1ccc(-c2ccccc2)cc1NNC(=O)OC(C)C` as the molecule, how does the AC50 read?
A: The AC50 was 6490 nM (active).

Q: `CCC(C)n1c(=O)[nH]c(C)c(Br)c1=O` (stereo not given) was tested. Which AC50 did it give?
A: Its AC50 is 3080 nM (active).

Q: Which AC50 does the source give for `CC(C)=CC1C(C(=O)OCc2coc(Cc3ccccc3)c2)C1(C)C` (stereo not given) here?
A: Its AC50 is 7480 nM (active).

Q: How did the AC50 turn out when `N#Cc1c(Cl)cccc1Cl` was run?
A: The AC50 was 4850 nM (active).

Q: How did the AC50 turn out when `CC1(C)C(C(=O)OC(C#N)c2cccc(Oc3ccccc3)c2)C1(C)C` (stereo not given) was run?
A: Its AC50 is 4010 nM (active).

Q: With `COP(=S)(OC)SCn1nnc2ccccc2c1=O` as the molecule, how does the AC50 read?
A: The AC50 was 448 nM (active).

Q: How did the AC50 turn out when `CC(C)Oc1cccc(NC(=O)c2ccccc2C(F)(F)F)c1` was run?
A: The AC50 was 3680 nM (active).

Q: `Cc1cnc(C2=NC(C)(C(C)C)C(=O)N2)c(C(=O)O)c1` (stereo not given) was tested. Which outcome did it give?
A: The outcome was “inactive”.

Q: For `COC(=O)N(C(=O)N1CO[C@@]2(C(=O)OC)Cc3cc(Cl)ccc3C2=N1)c1ccc(OC(F)(F)F)cc1`, which AC50 is on record?
A: The AC50 was 2090 nM (active).

Q: For `COP(=S)(OC)Oc1ccc([N+](=O)[O-])c(C)c1`, which AC50 is on record?
A: Its AC50 is 1460 nM (active).

Q: `CCOP(=O)(OCC)Oc1nc(Cl)c(Cl)cc1Cl` was tested. Which AC50 did it give?
A: Its AC50 is 7260 nM (active).

Q: Which outcome does the source give for `CCCC(=NOCC)C1=C(O)CC(CC(C)SCC)CC1=O` (stereo not given) here?
A: Its outcome is “inactive”.

Q: How did the AC50 turn out when `CCOc1cc(C(C)(C)C)ccc1C1COC(c2c(F)cccc2F)=N1` (stereo not given) was run?
A: Its AC50 is 4690 nM (active).

Q: Which AC50 does the source give for `CCN(CC)C(=O)C(C)Oc1cccc2ccccc12` (stereo not given) here?
A: Its AC50 is 317 nM (active).

Q: `COC(=O)c1c(C(F)F)nc(C(F)(F)F)c(C2=NCCS2)c1CC(C)C` was tested. Which AC50 did it give?
A: Its AC50 is 277 nM (active).

Q: With `CC1(C)CON(Cc2ccccc2Cl)C1=O` as the molecule, how does the AC50 read?
A: Its AC50 is 3310 nM (active).

Q: How did the AC50 turn out when `CC1(C)C(C=C(Cl)Cl)C1C(=O)OC(C#N)c1cccc(Oc2ccccc2)c1` (stereo not given) was run?
A: Its AC50 is 1540 nM (active).

Q: For `CCOC(=O)C(C)OC(=O)c1cc(Oc2ccc(C(F)(F)F)cc2Cl)ccc1[N+](=O)[O-]` (stereo not given), which AC50 is on record?
A: Its AC50 is 7300 nM (active).

Q: How did the AC50 turn out when `CCCCC(O)(Cn1cncn1)c1ccc(Cl)cc1Cl` (stereo not given) was run?
A: Its AC50 is 2080 nM (active).

Q: For `COCC(=O)N(c1c(C)cccc1C)C(C)C(=O)OC` (stereo not given), which AC50 is on record?
A: The AC50 was 2500 nM (active).

Q: Which outcome does the source give for `COP(=O)(OC)O/C(C)=C/C(=O)N(C)C` here?
A: The outcome was “inactive”.

Q: Which outcome does the source give for `O=C(O)c1c(Cl)ccc2cc(Cl)cnc12` here?
A: The outcome was “inactive”.

Q: How did the AC50 turn out when `Cc1nc(N(C)C)nc(OC(=O)N(C)C)c1C` was run?
A: Its AC50 is 3940 nM (active).

Q: How did the outcome turn out when `CNC(=O)N(C)c1nnc(C(C)(C)C)s1` was run?
A: Its outcome is “inactive”.

Q: For `COC(=O)NS(=O)(=O)c1ccc(N)cc1`, which outcome is on record?
A: The outcome was “inactive”.

Q: With `Clc1cccc(C(Cl)(Cl)Cl)n1` as the molecule, how does the AC50 read?
A: The AC50 was 1900 nM (active).

Q: With `CCCCC(C#N)(Cn1cncn1)c1ccc(Cl)cc1` (stereo not given) as the molecule, how does the AC50 read?
A: Its AC50 is 2770 nM (active).

Q: For `OC(c1ccc(Cl)cc1)(c1ccc(Cl)cc1)C(Cl)(Cl)Cl`, which AC50 is on record?
A: Its AC50 is 3960 nM (active).

Q: How did the AC50 turn out when `CCCN(CC)CC1COC2(CCC(C(C)(C)C)CC2)O1` (stereo not given) was run?
A: The AC50 was 13400 nM (active).
